A number with no mark means an inactive call. Results filed as inconclusive are left out. The source made the active and inactive calls. Unless noted, calls follow the shape of the dose curve; as a rule, active = well fitted curve in the direction sought with a large enough effect; inconclusive = small, poorly fitted or top-dose-only effect, or another doubt; inactive = no such curve, though single readings can be large; an effect the other way counts as inactive or inconclusive.

For assay [1], the target named is Lysosomal acid glucosylceramidase (Homo sapiens) (UniProt P04062). The assay is described as follows: Glucocerebrosidase-p2 (AID 348; in the data active = potency below about 10 µM; also: potency is read from the fitted curve at half-maximal effect). The conditions noted are these: purified GBA, blue fluorogenic substrate, 40 min. In outline: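 Normal human glucocerebrosidase (0.2 nM) with blue fluorogenic substrate (80 uM final) in citrate/phosphate pH 5.9 with 10mM sodium taurocholate, 0.01% tween-20; 40 min RT, NaOH/glycine stop; fluorescence Ex 365/Em 440; AC50 from a titration from 0.6 nM upwards.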
Sequence of Lysosomal acid glucosylceramidase (Homo sapiens) (P04062 whole entry, looked up): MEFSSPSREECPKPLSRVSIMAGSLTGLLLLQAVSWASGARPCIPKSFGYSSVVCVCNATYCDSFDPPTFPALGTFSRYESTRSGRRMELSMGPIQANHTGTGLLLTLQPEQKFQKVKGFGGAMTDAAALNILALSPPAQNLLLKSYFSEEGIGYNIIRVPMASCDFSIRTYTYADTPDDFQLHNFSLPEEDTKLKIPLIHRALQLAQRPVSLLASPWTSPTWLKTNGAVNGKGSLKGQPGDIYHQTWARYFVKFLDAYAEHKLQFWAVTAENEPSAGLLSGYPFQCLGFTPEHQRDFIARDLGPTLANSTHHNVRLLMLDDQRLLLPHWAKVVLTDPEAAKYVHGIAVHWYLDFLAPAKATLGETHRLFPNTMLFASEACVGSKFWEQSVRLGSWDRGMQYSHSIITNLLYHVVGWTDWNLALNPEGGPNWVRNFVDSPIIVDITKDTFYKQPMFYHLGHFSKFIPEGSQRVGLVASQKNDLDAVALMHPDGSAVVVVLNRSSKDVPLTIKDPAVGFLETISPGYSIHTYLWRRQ

Assay [2] is described as follows: AP1 Signaling Pathway (AID 357; active = well fitted curve in either direction with a large enough effect, not every such curve was filed as active; also: % is scaled to controls: 0 for no effect and ±100 for the full control effect). The conditions noted are these: ME-180 AP-1-bla reporter, EGF-induced, beta-lactamase ratio, 5 h; at 7.69 µM (top of the series) unless noted. In short, it runs like this: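 ME-180 cells with beta-lactamase reporter under AP-1 response element, stimulated with EC50 EGF; compounds tested in titration series, 5 h at 37 °C. CCF4 substrate added 2.5 h at room temperature; 460/530 nm emission ratio gave %activity and AC50.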

Assay [3] concerns the target Cytochrome P450 1A2 (Homo sapiens) (UniProt P05177). In words: p450-cyp1a2 (AID 410; calls by dose curve; also: potency is read from the fitted curve at half-maximal effect). As to conditions: recombinant CYP1A2, luciferin-ME demethylation, luminescence; series mostly up to 57 µM. In short, it runs like this:
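O-Demethylation of luciferin 6' methyl ether by human CYP1A2 is monitored as luciferase luminescence. Substrate sits at Km (100uM); enzyme is 20nM. Values are scaled to 57 uM furafylline as maximal inhibition.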

The nature of assay [4]: NFAT Signaling Pathway (AID 444; active = well fitted curve in either direction with a large enough effect, not every such curve was filed as active;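 also: carbachol stimulus at about its EC50 of 1 µM final; % is scaled to controls: 0 for no effect and ±100 for the full control effect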). The conditions noted are these: Jurkat NFAT-bla M1, carbachol, beta-lactamase ratio, 5 h; at 7.69 µM (top of the series) unless noted. In short, it runs like this:
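Jurkat cells with NFAT-driven β-lactamase reporter and co-expressed M1 receptor, stimulated with carbachol (final 1 uM, ~EC50), compound titration, 5 h at 37 °C. CCF4 loaded 1 h at RT; 460/530 nm ratio gave %activity and AC50.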

Assay [5] in a line: Stat Signaling Pathway (AID 446; active = well fitted curve in either direction with a large enough effect, not every such curve was filed as active;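 also: ME-180 cervical cancer cells given 40 pM IL-6 alongside compound; SIE-controlled beta-lactamase reporter measured as 460/530 nm FRET emission ratio; % is scaled to controls: 0 for no effect and ±100 for the full control effect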). As to conditions: ME-180 (cervical carcinoma) SIE beta-lactamase reporter, IL-6 stimulated, 5 h; at 7.69 µM (top of the series) unless noted. In short, it runs like this:
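Overnight-plated ME-180 cells bearing a STAT Inducible Element beta-lactamase reporter; 5 h co-exposure to compound and 40 pM IL-6; values normalized to 300 pM IL-6 and 125 nM JAK inhibitor controls.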

Assay [6] deals with Glucocorticoid receptor (Homo sapiens) (UniProt P04150). In words: GR-GFP Redistribution (AID 450;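 active = compounds whose dose series gives a full or clear partial fitted curve of increased nuclear translocation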; also: potency is read from the fitted curve at half-maximal effect). As to conditions: U2OS GR-GFP nuclear translocation, laser cytometry, 2 h.
Sequence of Glucocorticoid receptor (Homo sapiens) (P04150 whole entry, looked up): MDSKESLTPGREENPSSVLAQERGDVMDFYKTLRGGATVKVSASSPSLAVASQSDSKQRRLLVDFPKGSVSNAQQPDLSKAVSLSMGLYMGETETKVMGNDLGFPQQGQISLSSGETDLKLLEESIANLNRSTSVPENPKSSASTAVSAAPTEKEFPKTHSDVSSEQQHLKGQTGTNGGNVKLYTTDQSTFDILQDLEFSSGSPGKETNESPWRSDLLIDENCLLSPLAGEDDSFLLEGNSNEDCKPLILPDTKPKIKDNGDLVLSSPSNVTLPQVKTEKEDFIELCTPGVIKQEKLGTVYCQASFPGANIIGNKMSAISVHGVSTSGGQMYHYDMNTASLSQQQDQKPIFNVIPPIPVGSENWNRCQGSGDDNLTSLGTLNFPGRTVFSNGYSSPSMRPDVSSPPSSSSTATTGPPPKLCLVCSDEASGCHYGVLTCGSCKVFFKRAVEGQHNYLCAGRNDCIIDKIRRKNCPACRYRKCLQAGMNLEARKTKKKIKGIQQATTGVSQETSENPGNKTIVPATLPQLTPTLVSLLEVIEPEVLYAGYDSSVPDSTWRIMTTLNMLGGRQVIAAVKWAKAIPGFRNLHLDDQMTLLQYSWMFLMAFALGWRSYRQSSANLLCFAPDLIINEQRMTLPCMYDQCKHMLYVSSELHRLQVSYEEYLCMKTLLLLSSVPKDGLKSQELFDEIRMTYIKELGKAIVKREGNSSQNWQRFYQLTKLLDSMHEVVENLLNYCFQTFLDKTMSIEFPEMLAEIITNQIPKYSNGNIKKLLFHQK
Assay [7] has the same target. The assay is described as follows: GR-EFC Redistribution (AID 451; calls by dose curve; also: potency is read from the fitted curve at half-maximal effect). As to conditions: CHO-K1 GR-EFC translocation, beta-gal luminescence, 2 h. In short, it runs like this:
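CHO-K1 cells expressing nuclear EA and GR-ED fragments of b-gal; compounds titrated up to 46 uM final, 2 h at 37 C. GR nuclear translocation read as complemented b-gal luminescence after 1 h RT detection.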

The target of assay [8] is Mitogen-activated protein kinase 10 (Mus musculus) (UniProt Q61831). In words: JNK3 AlphaScreen Assay (AID 530; active = well fitted curve in either direction with a large enough effect, not every such curve was filed as active;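 also: kinase came from lysate of stimulated human HepG2 cells; signal reports phosphorylation of biotinylated GST-cJun 1-79 at Ser73 with 10 µM ATP; % is scaled to controls: 0 for no effect and ±100 for the full control effect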). The conditions noted are these: JNK3 lysate, c-Jun phosphorylation; series mostly up to 57.1 µM. In short, it runs like this: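 Activity was read by AlphaScreen after JNK3-containing HepG2 lysate (cytokine pre-activated) phosphorylated biotinylated GST-cJun with 10 uM ATP at room temperature. Phospho-Ser73 cJun antibody with Protein-A acceptor beads provided detection.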

Assay [9] deals with Cytochrome P450 3A4 (Homo sapiens) (UniProt P08684). The assay is described as follows: qHTS Assay for Inhibitors and Substrates of Cytochrome P450 3A4 (AID 884). Also: potency is read from the fitted curve at half-maximal effect; nearly all actives have a fitted effect of over 50% in size. As to conditions: recombinant CYP3A4, Luciferin-PPXE luminescence; series mostly up to 57.1 µM. In short, it runs like this:
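Luminescent readout of luciferin produced by CYP3A4 (20 nM) dealkylation of Luciferin-PPXE, 25 uM (its KM). NADPH-driven reaction ran 60 min at RT after 10 min compound preincubation; data scaled to 57 uM ketoconazole as 100% inhibition.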

Assay [10] has the same target. In words: qHTS Assay for Activators of Cytochrome P450 3A4 (AID 885). Also: nearly all actives have a fitted effect of over 65% in size. As to conditions: recombinant CYP3A4, Luciferin-PPXE luminescence, 60 min; series mostly up to 57.1 µM. In outline:
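Using 20nM recombinant human CYP3A4 in potassium phosphate (200mM), substrate Luciferin-PPXE at 25uM, luminescent luciferin detection followed a 60-min RT NADPH reaction; data scaled to 57 uM ketoconazole.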
(In general: qHTS replaces the single test concentration by a dilution series.)

The target in assay [11] is Cytochrome P450 2C19 (Homo sapiens) (UniProt P33261). The assay is described as follows: qHTS Assay for Inhibitors and Substrates of Cytochrome P450 2C19 (AID 899). Also: potency is read from the fitted curve at half-maximal effect; nearly all actives have a fitted effect of over 60% in size. The conditions noted are these: recombinant CYP2C19, luciferin-H EGE luminescence; series mostly up to 57.1 µM. In outline: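 5 nM human CYP2C19 with 10uM Luciferin-H EGE (at KM) in 50mM KPO4, compound preincubated 10 min at 37C, then NADPH regeneration for 60 min at 37C. Luciferin read by luminescence after detection reagent; normalized to 57uM ketoconazole as full inhibition.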
Sequence of Cytochrome P450 2C19 (Homo sapiens) (P33261 whole entry, looked up): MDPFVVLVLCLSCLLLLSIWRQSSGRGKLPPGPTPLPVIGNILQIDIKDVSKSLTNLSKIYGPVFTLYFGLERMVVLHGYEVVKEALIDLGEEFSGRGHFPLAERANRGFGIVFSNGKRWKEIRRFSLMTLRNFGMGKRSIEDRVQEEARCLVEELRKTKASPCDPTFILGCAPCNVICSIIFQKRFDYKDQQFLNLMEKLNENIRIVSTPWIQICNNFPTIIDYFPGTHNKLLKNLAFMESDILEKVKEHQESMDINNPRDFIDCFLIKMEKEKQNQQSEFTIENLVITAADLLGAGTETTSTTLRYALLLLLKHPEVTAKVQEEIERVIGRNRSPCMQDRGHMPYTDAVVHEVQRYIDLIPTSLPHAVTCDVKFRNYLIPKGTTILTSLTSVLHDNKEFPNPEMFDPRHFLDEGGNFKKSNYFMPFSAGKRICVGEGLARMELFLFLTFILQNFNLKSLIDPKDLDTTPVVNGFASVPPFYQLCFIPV

In assay [12] the target is Dual specificity protein kinase CLK4 (Homo sapiens) (UniProt Q9HAZ1). In words: qHTS Assay for Inhibitors of CDC-like Kinase 4 (Kinase-Glo Assay) (AID 1770). Also: nearly all actives have a fitted effect of over 65% in size. Also: potency is read from the fitted curve at half-maximal effect. The conditions noted are these: recombinant Clk4, Kinase-Glo ATP depletion luminescence; series mostly up to 66.7 µM. In short, it runs like this:
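Substrate mix (RS peptide 100 uM, ATP 1 uM) dispensed, compound pinned in, then Clk4 added to 25 nM final. Incubated 4.5 h at RT; Kinase-Glo reagent added, luminescence read after 5 min.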

For assay [13] the target is unchanged. In words: qHTS Assay for Inhibitors of CDC-like Kinase 4 (ADP-Glo Assay) (AID 1771). Also: nearly all actives have a fitted effect of over 70% in size. Also: potency is read from the fitted curve at half-maximal effect. The conditions noted are these: recombinant CLK4, ADP-Glo luminescence; series mostly up to 80 µM. In outline: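 Compounds are pin-transferred onto substrate mix (100 uM RS peptide, 1 uM ATP), then 25 nM Clk4 is added. After 1 hr at room temperature, ADP-Glo reagent runs 45 min, detection reagent 30 min, then luminescence is read.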

For assay [14] the target is unchanged. The assay is described as follows: qHTS Assay for Inhibitors of CDC-like Kinase 4 (ADP-FP Assay) (AID 1795). Also: nearly all actives have a fitted effect of over 60% in size. Also: potency is read from the fitted curve at half-maximal effect. The conditions noted are these: Transcreener ADP fluorescence polarization; series mostly up to 50 µM. In outline: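 Clk4 6.25 nM; RS peptide 100 uM; ATP 1 uM; 25 mM Tris pH 7.5, 10 mM MgCl2; 1 h reaction. ADP detected via antibody/orange tracer FP displacement; TG003 positive control.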

Assay [15] concerns the target Ubiquitin carboxyl-terminal hydrolase 1 (Homo sapiens) (UniProt O94782). The assay is described as follows: Inhibitors of USP1/UAF1: Pilot qHTS (AID 504865).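 Also: rhodamine fluorescence freed from ubiquitin-rhodamine substrate followed over time; top concentration of the series differs between compounds; % is scaled to controls: 0 for no effect and ±100 for the full control effect; nearly all actives have a fitted effect of over 35% in size.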 As to conditions: purified USP1/UAF1, Ub-rhodamine cleavage fluorescence; series mostly up to 54.9 µM. In short, it runs like this: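 In 50mM HEPES pH 7.8 containing 0.5mM EDTA, 1mM TCEP, 0.1 mg/ml BSA and 0.01% Tween-20, 1nM USP1/UAF1 is exposed to compound for 15 min, then Ub-Rho (150nM final) is added and fluorescence is read over time.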

Assay [16] in a line: Primary qHTS for small molecule stabilizers of the endoplasmic reticulum resident proteome: Secreted ER Calcium Modulated Protein (SERCaMP) assay (AID 1508630). Also: % is scaled to controls: 0 for no effect and ±100 for the full control effect. The conditions noted are these: SH-SY5Y GLuc-SERCaMP (Gaussia luciferase released on ER calcium loss) secretion, thapsigargin, luminescence; series mostly up to 38.4 µM. In outline:
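The SH-SY5Y reporter protocol was run at 3 concentrations up to 38.3 uM (primary) or 11 concentrations (follow-up): 16 h compound, 100 nM thapsigargin for 4 h, then extracellular luciferase luminescence.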

The target of assay [17] is 3',5'-cyclic-AMP phosphodiesterase 4B (Homo sapiens) (UniProt Q07343). In words: qHTS Assay for Inhibitors of PDE-IV (AID 607; active = well fitted activation curve with a large enough effect in the main read-out, with a control signal flat, not every such curve was filed as active; also: % of control where 0% means no effect). As to conditions: HEK293 ACTOne CNG channel cells, membrane potential fluorescence; series mostly up to 22.9 µM. In short, it runs like this: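 Live HEK293 cells with a modified cyclic nucleotide-gated (CNG) channel report intracellular cAMP via membrane-potential dye fluorescence (ex 535/em 590 nm). Endogenous PDE-IV was targeted. Compounds were tested at up to 22.9 uM final; RO 20-1724 100 uM served as control.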
Sequence of 3',5'-cyclic-AMP phosphodiesterase 4B (Homo sapiens) (Q07343 whole entry, looked up): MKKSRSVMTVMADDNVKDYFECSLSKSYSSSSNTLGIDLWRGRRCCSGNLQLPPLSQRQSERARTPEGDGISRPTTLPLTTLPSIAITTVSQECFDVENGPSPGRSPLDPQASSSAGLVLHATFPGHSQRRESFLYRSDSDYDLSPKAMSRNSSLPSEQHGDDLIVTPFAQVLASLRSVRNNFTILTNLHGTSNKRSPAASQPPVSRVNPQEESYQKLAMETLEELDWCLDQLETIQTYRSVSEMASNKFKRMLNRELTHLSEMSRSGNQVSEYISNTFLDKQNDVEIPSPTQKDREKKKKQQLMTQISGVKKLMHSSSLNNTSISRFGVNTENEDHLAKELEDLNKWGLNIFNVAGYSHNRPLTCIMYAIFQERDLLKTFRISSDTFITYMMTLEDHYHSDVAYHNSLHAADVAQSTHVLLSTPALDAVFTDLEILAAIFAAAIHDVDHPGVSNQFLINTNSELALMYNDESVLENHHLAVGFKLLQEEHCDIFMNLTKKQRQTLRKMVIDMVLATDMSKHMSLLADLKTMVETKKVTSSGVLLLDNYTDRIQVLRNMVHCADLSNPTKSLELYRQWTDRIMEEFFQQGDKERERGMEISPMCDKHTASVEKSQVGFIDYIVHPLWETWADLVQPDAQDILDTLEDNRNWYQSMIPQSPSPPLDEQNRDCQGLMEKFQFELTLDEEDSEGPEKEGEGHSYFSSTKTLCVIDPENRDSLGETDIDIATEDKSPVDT

Sequence of Cytochrome P450 3A4 (Homo sapiens) (P08684 whole entry, looked up): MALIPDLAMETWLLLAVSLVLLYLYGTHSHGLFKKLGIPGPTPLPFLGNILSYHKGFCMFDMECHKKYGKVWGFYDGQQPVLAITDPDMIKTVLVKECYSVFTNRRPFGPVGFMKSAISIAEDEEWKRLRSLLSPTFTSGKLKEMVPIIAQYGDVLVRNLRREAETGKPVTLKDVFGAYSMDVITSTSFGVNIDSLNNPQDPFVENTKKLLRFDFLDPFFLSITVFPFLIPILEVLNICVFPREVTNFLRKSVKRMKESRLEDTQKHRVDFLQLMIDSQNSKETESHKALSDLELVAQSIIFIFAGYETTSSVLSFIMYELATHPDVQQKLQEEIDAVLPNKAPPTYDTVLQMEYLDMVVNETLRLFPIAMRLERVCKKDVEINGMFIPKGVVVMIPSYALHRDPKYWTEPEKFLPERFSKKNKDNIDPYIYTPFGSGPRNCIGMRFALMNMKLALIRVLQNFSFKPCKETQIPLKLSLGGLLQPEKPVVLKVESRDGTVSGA
Sequence of Dual specificity protein kinase CLK4 (Homo sapiens) (Q9HAZ1 whole entry, looked up): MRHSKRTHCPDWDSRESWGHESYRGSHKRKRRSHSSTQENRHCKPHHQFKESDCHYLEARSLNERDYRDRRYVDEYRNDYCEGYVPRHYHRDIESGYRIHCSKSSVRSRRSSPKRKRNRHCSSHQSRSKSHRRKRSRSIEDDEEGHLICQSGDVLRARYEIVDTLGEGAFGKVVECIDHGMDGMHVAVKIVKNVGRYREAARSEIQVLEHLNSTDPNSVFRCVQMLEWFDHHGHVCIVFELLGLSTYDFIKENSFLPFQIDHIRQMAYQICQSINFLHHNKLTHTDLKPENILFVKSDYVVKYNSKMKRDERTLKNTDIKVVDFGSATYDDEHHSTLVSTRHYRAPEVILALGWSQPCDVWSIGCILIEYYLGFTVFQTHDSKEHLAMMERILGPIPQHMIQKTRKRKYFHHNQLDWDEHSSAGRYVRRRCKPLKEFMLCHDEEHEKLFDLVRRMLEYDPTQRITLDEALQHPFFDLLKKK
Sequence of Cytochrome P450 1A2 (Homo sapiens) (P05177 whole entry, looked up): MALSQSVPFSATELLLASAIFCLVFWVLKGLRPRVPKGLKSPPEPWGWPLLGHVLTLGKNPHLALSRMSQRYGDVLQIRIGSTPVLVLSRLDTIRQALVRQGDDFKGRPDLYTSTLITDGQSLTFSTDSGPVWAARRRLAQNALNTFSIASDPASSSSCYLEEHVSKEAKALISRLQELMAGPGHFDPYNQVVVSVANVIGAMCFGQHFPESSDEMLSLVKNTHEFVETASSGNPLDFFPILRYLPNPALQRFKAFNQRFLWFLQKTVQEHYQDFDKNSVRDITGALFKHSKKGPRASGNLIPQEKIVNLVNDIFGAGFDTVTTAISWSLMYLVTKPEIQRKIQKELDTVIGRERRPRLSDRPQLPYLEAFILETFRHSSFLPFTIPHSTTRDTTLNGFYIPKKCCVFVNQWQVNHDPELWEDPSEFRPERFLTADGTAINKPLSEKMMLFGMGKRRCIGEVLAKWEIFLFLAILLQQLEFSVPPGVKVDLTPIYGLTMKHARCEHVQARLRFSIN
Sequence of Ubiquitin carboxyl-terminal hydrolase 1 (Homo sapiens) (O94782 whole entry, looked up): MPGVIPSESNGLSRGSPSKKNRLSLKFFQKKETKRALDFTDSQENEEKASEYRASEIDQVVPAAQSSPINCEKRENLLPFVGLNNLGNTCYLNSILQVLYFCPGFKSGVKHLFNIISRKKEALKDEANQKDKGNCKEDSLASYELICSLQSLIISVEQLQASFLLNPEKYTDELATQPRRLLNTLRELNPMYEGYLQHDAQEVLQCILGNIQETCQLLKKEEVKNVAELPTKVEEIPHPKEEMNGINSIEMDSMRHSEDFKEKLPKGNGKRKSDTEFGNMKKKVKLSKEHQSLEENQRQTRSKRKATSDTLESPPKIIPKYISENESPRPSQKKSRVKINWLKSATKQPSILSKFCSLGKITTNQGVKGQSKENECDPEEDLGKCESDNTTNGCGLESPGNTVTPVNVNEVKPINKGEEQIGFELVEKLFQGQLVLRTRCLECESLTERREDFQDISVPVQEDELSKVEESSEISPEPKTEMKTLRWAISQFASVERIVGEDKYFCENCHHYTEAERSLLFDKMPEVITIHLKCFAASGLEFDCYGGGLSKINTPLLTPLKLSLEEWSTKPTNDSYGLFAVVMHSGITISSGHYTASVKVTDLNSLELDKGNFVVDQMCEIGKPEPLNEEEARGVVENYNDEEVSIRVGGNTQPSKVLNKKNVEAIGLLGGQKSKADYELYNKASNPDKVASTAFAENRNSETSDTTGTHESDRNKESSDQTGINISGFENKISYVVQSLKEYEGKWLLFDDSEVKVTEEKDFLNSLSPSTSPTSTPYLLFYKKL

On to `c1ccc(CNc2ncncc2-c2ccc3c(c2)OCO3)cc1`, for which the Potency is above 11.4 µM in assay [1]; 0.126 µM (active) in assay [3]; above 46 µM in assay [6]; above 46 µM in assay [7]; 0.501 µM (active) in assay [9]; 0.501 µM (active) in assay [11]. Moreover, the Potency in assay [12] is 6.31 µM (active); in assay [13] it was 7.08 µM (active); in [14] it was 2.51 µM (active). Moreover, the activity change, negative = inhibition in assay [2] is -23.4%; in assay [4], 7.28%. Moreover, the activity, negative = inhibition in assay [5] was -0.121%. The Potency entry in assay [8], in assay [10] and in assay [15] was “inactive” each time. For the same compound, in [16], the outcome was inactive.

`Cc1ccccc1-c1cncnc1Nc1ccccc1`: the Potency is above 11.4 µM in [1]; 15.8 µM (active) in [3]; above 46 µM in assay [6]; above 46 µM in assay [7]; 0.631 µM (active) in [9]; 3.16 µM (active) in assay [11]. Moreover, the activity change, negative = inhibition was -10.9% in assay [2] and -1.77% in assay [4]. For the same compound, the activity, negative = inhibition in [5] is 16%. Besides, the Potency result in assay [8], in assay [10], in assay [12], in assay [13], in assay [14] and in assay [15] was “inactive” throughout. Further, the result in assay [16] was inactive.

With `COc1ncc2nc(CCc3ccccc3)c(=O)n(CCc3ccccc3)c2n1`, the Potency in assay [1] is above 11.4 µM; in assay [3], 3.98 µM (active); in assay [6], above 9.22 µM; in assay [7], above 46 µM; in [9] it was 3.16 µM (active); in assay [11] it was 7.94 µM (active). Also, the activity change, negative = inhibition is -0.194% in [2] and -0.888% in [4]. Further, the activity, negative = inhibition in assay [5] was -1.74%. Moreover, the Potency entry in assay [8], in [10], in assay [12], in assay [13], in assay [14] and in assay [15] was “inactive” throughout. Also, the outcome in assay [16] was inactive.

Regarding `Cc1cnc(CNc2ncnc3ccc(-c4ccc5c(c4)OCO5)cc23)cn1`, the Potency is above 11.4 µM in assay [1]; 0.398 µM (active) in [3]; above 46 µM in [6]; above 46 µM in assay [7]; 2.51 µM (active) in [9]; 0.282 µM (active) in assay [12]. The Potency in assay [13] is 0.398 µM (active); in assay [14], 0.224 µM (active). The values for the activity change, negative = inhibition in assay [2] and in assay [4] were -18.1% and 14.2%, respectively. The activity, negative = inhibition in assay [5] was -16.2%. For the same compound, the Potency result in [17], in [10] and in [15] was “inactive” throughout. Also, the result in [16] was inactive.

As to `COc1cccc(-c2cc(NCc3ccccc3)ncn2)c1`, the Potency was above 11.4 µM in [1]; 2 µM (active) in assay [3]; above 46 µM in [6]; above 46 µM in [7]; 7.94 µM (active) in assay [11]; 15.8 µM (active) in assay [12]. For the same compound, the Potency was 28.2 µM (active) in [13] and 12.6 µM (active) in [14]. Besides, the activity change, negative = inhibition in assay [2] was -18.4%; in [4] it was 13.6%. Moreover, in assay [5], the activity, negative = inhibition was -5.77%. Also, the Potency entry in [8], in [10] and in [15] was “inactive” in each case. Also, in assay [16], the result was inactive.

Take `COc1ncc2nc(C)c(=O)n(CCc3ccccc3)c2n1`: the Potency in assay [1] is above 11.4 µM; in assay [3], 2 µM (active); in assay [6], above 9.22 µM; in assay [7] it was above 46 µM. Moreover, the activity change, negative = inhibition in assay [2] was -1.51%; in assay [4], -3.03%. The activity, negative = inhibition in assay [5] was -12.2%. For the same compound, the Potency entry in assay [8], in [10], in [12], in assay [13], in assay [14] and in assay [15] was “inactive” each time. Moreover, the outcome in assay [16] was inactive.
